Compounds with a hit are over-represented: about 9.8% of the library has one in this group of screens.
HTT aggregate: inhibitors of mutant huntingtin aggregate formation in PC12 cells | PC12 HttQ103-GFP aggregates, Acumen cytometry, 40 h | Potency, µM (doses to about 46.1 µM), inactives show top-dose activity change, negative = inhibition, hits mostly inhibitors | 1.1% of 220,000 active; further: potency means the concentration at half of the fitted maximal effect; on the % scale 0 is the no-effect control and ±100 the full control effect; nearly all actives have a fitted effect of over 60% in size
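Read-out: GFP aggregate count by laser scanning cytometer (488 nm excitation, 500-530 nm emission, 1–25 µm objects >6 SD above background). Cells: PC12, inducible HTTex1-Q103-GFP, 100 nM tebufenozide; compounds titrated.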
ALDH1A1 block: inhibitors of human aldehyde dehydrogenase 1A1 | Purified ALDH1A1, NADH fluorescence, propionaldehyde substrate | Potency, µM (top dose mostly 75.3 µM), without a hit: at the highest dose activity, negative = inhibition, most hits filed as inhibitors | 7.3% of 220,000 active | AID 1030; active means well fitted inhibition curve with a large enough effect, not every such curve was filed as active; inconclusive means small, poorly fitted or top-dose-only effect, or another doubt; inactive means no such curve, though single readings can be large or run the other way;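 further: potency means the concentration at half of the fitted maximal effect; plate controls were no enzyme wells and a reference inhibitor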
JMJD2E inh: inhibitors of human JMJD2E histone demethylase | 1.6% of 230,000 active | Potency, µM (doses to about 57.1 µM), inactives show at the highest dose activity change, negative = inhibition, usual class: inhibitors | JMJD2E catalytic domain, FDH-coupled NADH fluorescence (FDH is formaldehyde dehydrogenase);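 further: potency means the concentration at half of the fitted maximal effect; 0% = wells with enzyme and -100% = buffer wells without enzyme; nearly all actives have a fitted effect of over 50% in size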
CBFb-RUNX1 inh: inhibitors of human CBF-beta and RUNX1 interaction. AlphaScreen CBFb-His/RUNX1-biotin binding, biochemical. Q01196+Q13951. Potency, µM (titrated, usually from 59.8 µM), for inactives: at the highest dose activity, negative = inhibition, actives largely listed as inhibitors. 230,000 tested, under 10 active. AID 1477; further: % of control where 0% means no effect
Target sequence (Q01196 whole entry, looked up): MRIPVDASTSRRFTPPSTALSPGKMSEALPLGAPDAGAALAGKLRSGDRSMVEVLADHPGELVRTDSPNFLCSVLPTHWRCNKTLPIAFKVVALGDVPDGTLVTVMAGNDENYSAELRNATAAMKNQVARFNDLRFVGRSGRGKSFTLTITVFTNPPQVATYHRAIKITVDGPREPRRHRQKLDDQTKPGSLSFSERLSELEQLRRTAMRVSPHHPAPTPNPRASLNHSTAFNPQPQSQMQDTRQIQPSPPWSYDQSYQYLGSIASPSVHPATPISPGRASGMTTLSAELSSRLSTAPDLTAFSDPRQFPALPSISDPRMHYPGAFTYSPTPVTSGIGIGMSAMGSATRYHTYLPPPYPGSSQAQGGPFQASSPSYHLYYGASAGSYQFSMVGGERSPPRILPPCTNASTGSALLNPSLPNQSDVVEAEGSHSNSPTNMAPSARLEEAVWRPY
Target sequence (Q13951 whole entry, looked up): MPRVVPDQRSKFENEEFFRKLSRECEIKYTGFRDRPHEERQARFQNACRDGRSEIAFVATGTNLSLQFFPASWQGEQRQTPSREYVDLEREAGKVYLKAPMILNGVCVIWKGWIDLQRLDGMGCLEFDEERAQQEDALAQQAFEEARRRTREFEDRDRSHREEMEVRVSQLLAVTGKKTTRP
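AlphaScreen proximity signal reports loss of binding between His-tagged CBF-beta and biotin-labelled RUNX1, each at 30 nM. Proteins are pre-associated for 20 minutes, compounds added for 15 minutes, then beads for 90 minutes, all at ambient temperature.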
HPGD inh: blocks human HPGD enzyme activity; P15428; purified HPGD, NADH fluorescence kinetic, PGE2 substrate; Potency, µM, for inactives: at the highest dose activity change, negative = inhibition, most hits filed as inhibitors; 4.3% of 150,000 active; AID 894; active means well fitted inhibition curve with a large enough effect, not every such curve was filed as active; inconclusive means small, poorly fitted or top-dose-only effect, or another doubt; inactive means no such curve, though single readings can be large or run the other way; further: potency means the concentration at half of the fitted maximal effect; on the % scale 0 is the no-effect control and ±100 the full control effect
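20 nM HPGD preincubated 15 min at room temperature with compound in 50 mM Tris-HCl pH 8, 0.01% Tween 20. Started with 1 mM NAD+ and 30 uM prostaglandin E2; NADH fluorescence (360/450 nm) read 5 times over 30-s intervals, last minus first.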
HTT ATP protect: Huntington cell model cytoprotection by ATP luminescence. PC12 HTT-Q103 induced, cytoprotection, ATP luminescence, 40 h. Potency, µM (top dose mostly 56.4 µM), inactives show cytoprotection (ATP increase), most hits filed as activators. 0.14% of 230,000 active. AID 1471; further: potency means the concentration at half of the fitted maximal effect; % of control where 0% means no effect; nearly all actives have a fitted effect of over 45% in size
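Huntington model: PC12 line, ecdysone-inducible HTTQ103 exon1–GFP, tebufenozide 100 nM. Test articles in a dose series. Endpoint luminescence from cellular ATP.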
Numbers without * were called inactive; u = inconclusive; x = no result given; [ ] = another dose, or the depositor's remark. Unless noted, the call rests on the fitted dose curve; in most records, active means well fitted curve in the direction sought with a large enough effect; inconclusive means small, poorly fitted or top-dose-only effect, or another doubt; inactive means no such curve, though single readings can be large; an effect the other way counts as inactive or inconclusive.

SMILES | HTT aggregate | ALDH1A1 block | JMJD2E inh | CBFb-RUNX1 inh | HPGD inh | HTT ATP protect
CCN(CC)S(=O)(=O)c1ccc(C(=O)/C=C/c2ccc(-c3ccc([N+](=O)[O-])cc3)o2)cc1 | 15.2%[9.22 µM] | x | 10.8% | 10.9% | x | 15.2%[10 µM]
COc1cccc(CNc2ccc3c(c2)CCC3)c1 | -5.1%[9.22 µM] | 12.6µM* | u | -16.9% | -23.2% | -15.7%
CCCCCCn1c(C(C)NC(=O)c2ccco2)nc2ccccc21 (centres undefined) | 7.3% | 5.01µM* | -4.3% | -1.4% | -7.0% | -14.1%[0.074 µM]
CC(Cl)C(=O)NN=C(c1ccccc1)c1ccccc1 (centres undefined) | 9.5%[9.22 µM] | 1µM* | -14.0% | 4.2% | x | -37.7%[1.9 µM]
CCOCCCNC(=O)c1ccc(N(C)S(=O)(=O)c2ccc(OC)cc2)cc1 | -13.9% | -11.2% | 3.3% | -1.9% | 1.58µM* | 12.0%
CSC1=NSC2=NC(=O)/C(=C/c3coc4ccc(O)cc4c3=O)C(=N)N12 | -0.6% | u | u | -3.2% | 22.4µM* | x
CCOC(=O)c1ccc(Oc2cc(C)nc(Cl)n2)cc1 | 0.0%[9.22 µM] | x | -1.7% | 4.8% | x | 8.1%[10 µM]
Cc1ccc(-n2c(SCC(=O)NCc3ccco3)nnc2-c2cccnc2)cc1 | -7.0% | u | -4.2% | -13.0% | -17.3% | 18.5%[10 µM]
NC(=O)CNC(=O)[C@@H]1CC2(CC(c3cccc([N+](=O)[O-])c3)=NO2)CN1C(=O)c1ccccc1 (some centres undefined) | 6.8% | 1µM* | -5.8% | 0.7% | -11.4% | -5.4%
COC(=O)c1c(NC(=O)c2cccnc2)sc(C)c1C | -3.1% | 5.7% | -5.7% | 3.5% | -8.9% | -10.4%[10 µM]
COc1ccccc1Cn1[nH]nnc1=S | -11.0%[9.22 µM] | 3.98µM* | u | -0.5% | x | 3.2%[10 µM]
O=C(Oc1ccc(C(=S)N2CCOCC2)cc1Br)c1ccccc1F | -19.0% | 25.1µM* | -14.1% | -18.8% | 31.6µM* | x
CNC(=O)c1sccc1-n1cccc1 | -5.6% | -5.1% | 3.0% | -0.2% | -7.2% | 4.9%
COc1cccc(OCCOc2c(OC)cccc2OC)c1 | 4.8% | 1.0% | -12.1% | 10.1% | -10.4% | -13.8%
CCn1c(CCC(=O)Nc2nc3c(s2)CCCC3)nc2cc(S(=O)(=O)N(C)C)ccc21 | u | 15.8µM* | -3.6% | -12.5% | -7.4% | 16.9%[1.9 µM]
COc1cc(OC)cc(C2=NC3(CCC(C)CC3)NC2=S)c1 (centres undefined) | -27.4% | -5.9% | -5.1% | -12.9% | x | -50.2%
Cc1ccc(Cl)cc1NC(=S)N(Cc1cccnc1)Cc1ccccc1Cl | 3.7% | 11.2µM* | -2.2% | 5.6% | x | -15.5%
C=C(C(=O)O)C(CCCCCC)C(=O)O (centres undefined) | -12.2%[9.22 µM] | -4.3% | 4.5% | 7.3% | x | -1.8%[10 µM]
COc1ccc(-c2nnc(SCC(=O)NC(=O)NCc3ccco3)o2)cc1 | 1.8% | 22.4µM* | -0.5% | -3.5% | 20µM* | -11.0%
C=CCn1c(SCC(=O)NC(=O)NCCC)nnc1C1CCCCC1 | -2.9% | 5.62µM* | -5.1% | -0.5% | -13.1% | -33.1%
COc1ccc(NC(=O)C2C3C=CC(C3)C2C(=O)NCc2ccco2)c(OC)c1 (centres undefined) | -1.3% | u | -5.8% | -3.2% | 25.1µM* | -11.0%[1.9 µM]
COc1ccc(/C=N/n2c(SC)nnc(C(C)(C)C)c2=O)c(OC)c1 | 6.1% | -8.1% | 9.3% | -2.7% | -9.2% | -8.2%
O=C(CCC1CCCC1)N1CCN(C(=O)c2cccnc2)CC1 | -6.7% | u | -2.7% | 3.5% | -8.9% | 8.3%[10 µM]
O=[N+]([O-])c1cc(Br)c(O)c(C=Nc2ccc(N3CCOCC3)cc2)c1 | 4.0% | 1.9% | 3.4% | 3.6% | x | x
CCOc1ccc(NC(=O)Nc2cc(OCC(F)(F)F)cc(OCC(F)(F)F)c2)cc1 | -6.2% | -2.9% | 1.4% | -1.0% | -14.9% | 6.6%[10 µM]

Source: PubChem BioAssay
